# Measurements taken from publication PMC7862700, “An all-to-all approach to the identification of sequence-specific readers for epigenetic DNA modifications on cytosine”.
# Molecular target: T1, ETV3 (Homo sapiens, UniProt P41162-2 1-143)
# T1 sequence: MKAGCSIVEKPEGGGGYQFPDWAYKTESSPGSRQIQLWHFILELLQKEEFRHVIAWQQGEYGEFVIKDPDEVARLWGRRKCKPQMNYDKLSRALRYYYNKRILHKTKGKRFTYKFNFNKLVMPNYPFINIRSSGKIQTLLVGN
# Test: DAPPL (digital affinity profiling via proximity ligation, sequencing); 10 mM Tris-HCl pH 7.5, 50 mM NaCl, 1 mM DTT, 4% glycerol, room temperature, 30 min; GST-TFs on glutathione beads, 16-mer random dsDNA library, 0.1% formaldehyde crosslink after washing; high values mean tight binding
# Conditions: protein: recombinant; tags: N-terminal GST; dsDNA, one strand shown
# Outline: (§1)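 In yeast, human transcription factors were expressed with a GST fusion, then pulled down on glutathione beads and given DNA barcodes. Pooled with a tag-only sample, they were exposed to 200 nmole of a 16-mer random double-stranded DNA library (Tris/NaCl/DTT/glycerol buffer, room temperature, 30 min), washed, crosslinked with 0.1% formaldehyde, proximity-ligated using BsaI/T4 ligase for 1 h at 37 °C, PCR-amplified and read on an Illumina NextSeq500. Each hexamer's frequency of reads for a factor, divided by the matching frequency for the tag-only sample, gives the binding signal.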
row,Sequence,binding signal
1,AACTTG,"1.28 fold enrichment (6-mer frequency, TF over GST control)"
2,TCCCAG,"1.07 fold enrichment (6-mer frequency, TF over GST control)"
3,CGATAT,"1.03 fold enrichment (6-mer frequency, TF over GST control)"
4,TAAGGT,"1.11 fold enrichment (6-mer frequency, TF over GST control)"
5,AAAAGT,"1.07 fold enrichment (6-mer frequency, TF over GST control)"
6,GTTAAG,"1.18 fold enrichment (6-mer frequency, TF over GST control)"
7,TAGAAT,"1.05 fold enrichment (6-mer frequency, TF over GST control)"
8,GCGTTC,"1.11 fold enrichment (6-mer frequency, TF over GST control)"
9,CTGCCA,"1.09 fold enrichment (6-mer frequency, TF over GST control)"
10,CCCCGA,"1.05 fold enrichment (6-mer frequency, TF over GST control)"
11,GCACTC,"1.28 fold enrichment (6-mer frequency, TF over GST control)"
12,AAACTG,"1.07 fold enrichment (6-mer frequency, TF over GST control)"
13,TGATAT,"1.15 fold enrichment (6-mer frequency, TF over GST control)"
14,TCGCAC,"1.07 fold enrichment (6-mer frequency, TF over GST control)"
15,GAAACT,"1.16 fold enrichment (6-mer frequency, TF over GST control)"
16,GGAATT,"1.2 fold enrichment (6-mer frequency, TF over GST control)"
17,TTCGGC,"1.13 fold enrichment (6-mer frequency, TF over GST control)"
18,TCTGGG,"1.09 fold enrichment (6-mer frequency, TF over GST control)"
19,AGTAAT,"1.03 fold enrichment (6-mer frequency, TF over GST control)"

# Molecular target: ETV6 (Homo sapiens, UniProt P41212 1-452)
# Test: as above
# Conditions: protein: recombinant; tags: N-terminal GST; dsDNA, one strand shown
# Outline: as §1
# Chain of ETV6 (P41212 whole entry): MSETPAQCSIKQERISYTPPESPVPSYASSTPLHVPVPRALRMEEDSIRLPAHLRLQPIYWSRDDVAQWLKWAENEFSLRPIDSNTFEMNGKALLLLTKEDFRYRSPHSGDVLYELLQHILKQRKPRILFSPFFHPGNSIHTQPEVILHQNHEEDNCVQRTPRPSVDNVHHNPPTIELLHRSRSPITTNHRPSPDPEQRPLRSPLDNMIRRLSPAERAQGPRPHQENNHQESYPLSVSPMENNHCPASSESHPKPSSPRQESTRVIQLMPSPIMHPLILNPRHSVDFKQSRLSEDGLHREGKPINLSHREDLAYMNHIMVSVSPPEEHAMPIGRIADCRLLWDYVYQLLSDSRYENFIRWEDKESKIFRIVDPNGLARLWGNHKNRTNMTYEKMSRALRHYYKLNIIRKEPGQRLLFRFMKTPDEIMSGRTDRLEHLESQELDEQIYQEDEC
row,Sequence,binding signal
1,GTTAAA,"1.08 fold enrichment (6-mer frequency, TF over GST control)"
2,TGTACC,"1.28 fold enrichment (6-mer frequency, TF over GST control)"
3,ATCCAA,"1.11 fold enrichment (6-mer frequency, TF over GST control)"
4,TGAATG,"1.22 fold enrichment (6-mer frequency, TF over GST control)"
5,GGTTTA,"1.07 fold enrichment (6-mer frequency, TF over GST control)"
6,GTTCGA,"1.02 fold enrichment (6-mer frequency, TF over GST control)"
7,AGGAAA,"1.75 fold enrichment (6-mer frequency, TF over GST control)"
8,CCGACA,"1.23 fold enrichment (6-mer frequency, TF over GST control)"
9,GCCGAT,"1.2 fold enrichment (6-mer frequency, TF over GST control)"
10,AGTTAA,"1.11 fold enrichment (6-mer frequency, TF over GST control)"
11,CTGAAG,"1.05 fold enrichment (6-mer frequency, TF over GST control)"
12,AGGTTT,"1.03 fold enrichment (6-mer frequency, TF over GST control)"
13,TTATTA,"1.13 fold enrichment (6-mer frequency, TF over GST control)"
14,TAGTAA,"1.07 fold enrichment (6-mer frequency, TF over GST control)"
15,TACTGG,"1.15 fold enrichment (6-mer frequency, TF over GST control)"
16,TGAGCT,"1.05 fold enrichment (6-mer frequency, TF over GST control)"
17,TTTGAG,"1.02 fold enrichment (6-mer frequency, TF over GST control)"
18,GTTAAT,"1.06 fold enrichment (6-mer frequency, TF over GST control)"

row,Sequence,binding signal
1,TGTACG,"1.18 fold enrichment (6-mer frequency, TF over GST control)"
2,AACTTG,"1.09 fold enrichment (6-mer frequency, TF over GST control)"
3,CGATAT,"1.06 fold enrichment (6-mer frequency, TF over GST control)"
4,TAAGGT,"1.08 fold enrichment (6-mer frequency, TF over GST control)"
5,AAAAGT,"1.06 fold enrichment (6-mer frequency, TF over GST control)"
6,GTTAAG,"1.02 fold enrichment (6-mer frequency, TF over GST control)"
7,TAGAAT,"1.15 fold enrichment (6-mer frequency, TF over GST control)"
8,GCGTTC,"1.12 fold enrichment (6-mer frequency, TF over GST control)"
9,CTGCCA,"1.14 fold enrichment (6-mer frequency, TF over GST control)"
10,CCCCGA,"1.11 fold enrichment (6-mer frequency, TF over GST control)"
11,GCACTC,"1.34 fold enrichment (6-mer frequency, TF over GST control)"
12,AAACTG,"1.12 fold enrichment (6-mer frequency, TF over GST control)"
13,TAGTCC,"1.14 fold enrichment (6-mer frequency, TF over GST control)"
14,TGATAT,"1.06 fold enrichment (6-mer frequency, TF over GST control)"
15,GAAACT,"1.2 fold enrichment (6-mer frequency, TF over GST control)"
16,GGAATT,"1.14 fold enrichment (6-mer frequency, TF over GST control)"
17,TCTGGG,"1.14 fold enrichment (6-mer frequency, TF over GST control)"
18,AGTAAT,"1.15 fold enrichment (6-mer frequency, TF over GST control)"
